# Test results: PubChem BioAssay (NCI)
# About 83,000 compounds went through this panel and 20% of them were active in at least one assay; those are over-represented in the sample as a whole.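 The endpoint reported here, percent growth, reads 100 for growth as untreated, 0 for no net growth and -100 for all cells dead.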 Unmarked numbers belong to inactive results. Active and inactive are the calls of the source. How the source made its calls: active means growth percent below 10; inactive means the rest.
# Tests used:
# Assay in all cases: NCI-60 one-dose screen, 48 h (100 = growth as untreated, 0 = no growth, -100 = all killed)
# Settings in all cases: 10 µM unless noted
# [1] = test system: NCI-H23 lung
# [2] = test system: NCI-H226 lung
# [3] = test system: NCI-H322M lung
# [4] = test system: HOP-62 NSCLC
# [5] = test system: NCI-H460 lung
# [6] = test system: HOP-92 NSCLC
# [7] = test system: NCI-H522 lung
# [8] = test system: A549/ATCC NSCLC
# [9] = test system: 786-0 renal
# [10] = test system: COLO 205 colon
# [11] = test system: DU-145 prostate
# [12] = test system: K-562 leukemia
# [13] = test system: MALME-3M melanoma
# [14] = test system: MDA-MB-231 breast
# [15] = test system: RXF 393 renal
# [16] = test system: SF-268 CNS
# [17] = test system: SF-295 CNS
# [18] = test system: SF-539 CNS
# [19] = test system: UACC-257 melanoma
# [20] = test system: M14 melanoma
Compound,growth [1],growth [2],growth [3],growth [4],growth [5],growth [6],growth [7],growth [8],growth [9],growth [10],growth [11],growth [12],growth [13],growth [14],growth [15],growth [16],growth [17],growth [18],growth [19],growth [20]
CNC(=O)c1cccc(Cn2nc(C)c(NC(=O)c3ccc(COc4ccc(C(F)(F)F)cc4C)cc3)c2C)n1,43.5%,44.4%,88.9%,46%,50.8%,74.4%,40%,39.1%,61.9%,37.3%,61.2%,30.4%,83.8%,75.2%,64.5%,61.2%,25.8%,72%,20.7%,–
CCCOC(=O)N[C@H]1CCc2cc(OC)c(OC)c(OC)c2-c2ccc(SC)c(=O)cc21,35%,13%,32.7%,39.3%,0.992% (active),34.9%,21.5%,22.6%,24.1%,1.57% (active),-18.3% (active),7.7% (active),35.4%,-8.18% (active),19.5%,22.6%,17.3%,-21.5% (active),71.8%,6.23% (active)
O=C1c2ccc3c4c(ccc(c24)C(=O)N1CCCNCc1ccccc1Cl)C(=O)N(CCCNCc1ccccc1Cl)C3=O,-51.9% (active),-57.1% (active),-66.2% (active),-19.8% (active),-52.1% (active),-7.21% (active),-83.1% (active),-84.1% (active),-32.8% (active),-15.9% (active),-86.5% (active),-38.2% (active),-72.9% (active),16.7%,-94.2% (active),-30.2% (active),-52.2% (active),-67.6% (active),-90.6% (active),–
O=C(Nc1cccc(C2=NCCN2)c1)c1ccc(-c2ccc(C(=O)Nc3cccc(C4=NCCN4)c3)cc2)cc1,73%,84%,93.8%,113%,37.8%,90.9%,60.5%,74.9%,86.2%,43.9%,39.1%,35.5%,9.06% (active),79.6%,122%,90.2%,71.1%,97.5%,36.7%,–
CC1=CCC(OC(=O)C(C)(O)CCC(O)(C(=O)OC2(C)C=CC(O)(C(C)C)CC2)C(C)C)(C(C)C)CC1 (configuration not stated),108%,106%,99.1%,99.8%,111%,109%,93.7%,101%,100%,116%,113%,105%,97.2%,100%,98.5%,101%,101%,103%,106%,102%
C/C(=N\NC(=O)CSc1nc2ccccc2c(=O)n1Cc1ccc(S(N)(=O)=O)cc1)c1ccc(F)cc1,105%,102%,102%,98.8%,103%,124%,18.1%,102%,104%,115%,111%,103%,106%,101%,109%,98.8%,102%,104%,107%,107%
O=C(Nc1ccccc1C(=O)N/N=C(\c1ccccc1)c1ccccn1)c1ccc(F)cc1,28.2%,27.4%,25.9%,12.6%,6.06% (active),69.1%,22.7%,15.6%,-8.12% (active),10.6%,23.5%,12.8%,35.6%,36.6%,37.2%,19.2%,20.9%,9.35% (active),2.87% (active),-23.3% (active)
